Shown are actives, neighbours in structure and some others; about 5.2% of the full set was active somewhere.
VDR inhibitor: Inhibitors of the vitamin D receptor (VDR): qHTS; 400,000 tested, 0.93% active; AID 504847, 2011; Vitamin D3 receptor (Homo sapiens), P11473; VDR-SRC2-3 peptide fluorescence polarization, 2 h; Potency, µM, for the others: max response, negative = inhibition, most hits filed as inhibitors
Target sequence (P11473 whole entry, looked up): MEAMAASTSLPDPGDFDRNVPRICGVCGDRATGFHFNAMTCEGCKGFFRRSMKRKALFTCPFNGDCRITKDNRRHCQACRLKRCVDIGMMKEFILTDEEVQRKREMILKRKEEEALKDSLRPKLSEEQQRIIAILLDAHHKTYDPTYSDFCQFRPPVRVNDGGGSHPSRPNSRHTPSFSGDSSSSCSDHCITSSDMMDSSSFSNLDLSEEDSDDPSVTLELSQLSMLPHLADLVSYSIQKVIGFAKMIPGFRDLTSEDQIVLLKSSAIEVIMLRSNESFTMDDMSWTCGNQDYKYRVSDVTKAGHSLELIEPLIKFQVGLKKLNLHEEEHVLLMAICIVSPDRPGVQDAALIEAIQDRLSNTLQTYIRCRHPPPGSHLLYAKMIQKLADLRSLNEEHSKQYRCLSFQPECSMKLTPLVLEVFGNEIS
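FP read-out; VDR + SRC2-3 coactivator peptide; 23 nl compound by pintool; 2 h RT incubation; reagents held at 4 deg C, protected from light.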
TrxR1 substrate: qHTS Assay for Substrates of Mammalian Selenoprotein Thioredoxin Reductase 1 (TrxR1): qHTS; Thioredoxin reductase 1, cytoplasmic (Rattus norvegicus), O89049; purified TrxR1 substrate turnover, NADPH consumption readout; Potency, µM (series often up to 114 µM), for inactives: at the highest dose activity change, negative = substrate turnover; 390,000 tested, 0.01% active; also: nearly all actives have a fitted effect of over 50% in size
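Rat TrxR1, dispensed at 90 nM, was prereduced with 400 uM NADPH (final) for 5 min at ~22 deg C, then incubated with compound 15 min before 400 uM selenite. A first-read NADPH fluorescence drop versus no-compound background flagged substrates.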
Sfp PPTase inh: qHTS Assay for Inhibitors of Bacillus subtilis Sfp phosphopantetheinyl transferase (PPTase) | 4'-phosphopantetheinyl transferase ffp (Bacillus subtilis), Q9F4F7 | Biochemical Sfp PPTase activity, qHTS | Potency, µM, without a hit: largest response in the series, negative = inhibition, usual class: inhibitors | 310,000 tested, 3.5% active;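 also: the enzyme is Sfp with the accession as filed and its product quenches rhodamine fluorescence; 0% = enzyme reaction without inhibitor and -100% = no enzyme wells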
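Buffer: 50 mM Hepes-Na pH 7.6, 10 mM MgCl2, 0.01% Nonidet P-40, 0.01% BSA. Enzyme 15 nM, pre-exposed to compound 15 min; substrates then added and fluorescence change tracked over 30 min.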
TrxR1 inh: qHTS Assay for Inhibitors of Mammalian Selenoprotein Thioredoxin Reductase 1 (TrxR1): qHTS; Thioredoxin reductase 1, cytoplasmic (Rattus norvegicus), O89049; recombinant rTrxR1, NADPH fluorescence consumption, selenite substrate; Potency, µM (highest dose often 114 µM), for inactives: top-dose activity change, negative = inhibition, hits mostly inhibitors; 390,000 tested, 1% active; AID 588453, 2011; also: nearly all actives have a fitted effect of over 65% in size
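Rat TrxR1 (90 nM in the dispensed reagent) was pre-reduced with 400 uM NADPH for 5 min at room temperature, then incubated with compound for 15 min. After 400 uM selenite was added, NADPH fluorescence (Ex 340/Em 450 nm) was followed for 8 min.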
PLK1 PBD block: qHTS for Inhibitors of PLK1-PDB (polo-like kinase 1 - polo-box domain): Primary Screen. Potency, µM, for inactives: max response, negative = inhibition, usual class: inhibitors. Serine/threonine-protein kinase PLK1 (Homo sapiens), P53350. Plk1 PBD binding of FITC phosphopeptide, fluorescence polarization. 360,000 tested, 2.8% active; also: series mostly up to about 57 µM; nearly all actives have a fitted effect of over 65% in size
IDH1 R132H inh: qHTS for Inhibitors of mutant isocitrate dehydrogenase 1 (IDH1): qHTS. Isocitrate dehydrogenase [NADP] cytoplasmic (Homo sapiens), O75874. IDH1-R132H enzyme, NADPH consumption, diaphorase/resazurin fluorescence. Potency, µM (highest dose often 76.6 µM), inactives show top-dose activity change, negative = inhibition, hits mostly inhibitors. 390,000 tested, 0.093% active. AID 602179, 2012; also: nearly all actives have a fitted effect of over 65% in size
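IDH1-R132H (0.5 ug/mL dispensed) in pH 7.5 Tris buffer was preincubated 30 min with compound, then given a substrate mix of 0.016 mM NADPH and 2 mM alpha-KG for 80 min at room temperature; remaining NADPH was read by diaphorase/resazurin fluorescence.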
The depositor's hits bear a star; ? = inconclusive; . = no result given; ! = not active in a repeat; [ ] = remark or other dose. Calls follow the shape of the dose curve; as a rule, active = well fitted curve in the direction sought with a large enough effect; inconclusive = small, poorly fitted or top-dose-only effect, or another doubt; inactive = no such curve, though single readings can be large; an effect the other way counts as inactive or inconclusive. Unless noted, % is scaled to controls: 0 for no effect and ±100 for the full control effect; potency is read from the fitted curve at half-maximal effect.

SMILES | VDR inhibitor | TrxR1 substrate | Sfp PPTase inh | TrxR1 inh | PLK1 PBD block | IDH1 R132H inh
CSc1ccc(CC2C(=O)Nc3ccccc32)cc1 (stereo not drawn) | 5.1% | -2.2% | . | 23.4% | . | 29.1%
CCOC(=O)C1CCN(C(=O)c2ccccc2NC(=O)c2ccc(Cl)cc2)CC1 | ? | 0.0% | 0.2% | 1.1% | 15µM* | -3.8%
O=[N+]([O-])c1ccc(/C=N\NS(=O)(=O)c2ccc(F)cc2)o1 | -28.8% | -20.2% | ? | 31.6µM* | ? | 9.9%
COc1cc2c(cc1NC(=O)c1ccccc1C)n(C)c(=O)n2C | -9.2% | 3.6% | . | 6.0% | . | 3.2%
O=C(CCCn1c(=O)[nH]c2ccsc2c1=O)N1CCCCC1 | -8.8% | -7.2% | 16.2% | -4.3% | -8.4% | 0.0%
CC(=O)Nc1ccc(NC(=O)C(C)OC(=O)c2ccc(OCc3c(C)noc3C)cc2)cc1 (stereo not drawn) | ? | 2.8% | 8.7% | 6.4% | 29.9µM* | 4.8%
Cc1ccc(NC(=O)Cn2c(=O)n(CCC(=O)N3CCc4ccccc4C3)c(=O)c3ccccc32)cc1 | -10.7% | -7.2% | . | 6.1% | . | -4.3%
C=CCn1c(SCC(=O)Nc2ccc(N(C)C)cc2)nnc1-c1cccc(C)c1 | 89.1µM* | -6.8% | 2.6% | 2.2%[57.1 µM] | -9.7% | 2.9%
S=C(NCc1ccco1)NCc1ccco1 | ? | 11.4%[57.1 µM] | . | -4.6%[11.4 µM] | 5.97µM* | 1.3%
C=CCCC1CN(Cc2ccco2)S(=O)(=O)c2c(F)cccc2O1 (stereo not drawn) | ? | -2.6% | . | 39.8µM* | -16.4% | -3.3%
O=C(O)Cc1cccc(OCCCN(Cc2cccc(C(F)(F)F)c2Cl)CC(c2ccccc2)c2ccccc2)c1 | 39.8µM* | . | 44.7µM* | . | . | .
Cc1nn2c3ccccc3n(Cc3ccccc3)c2nc1=O | 1.2% | 20.5% | 13.5% | -4.2%[57.1 µM] | -8.2% | 3.9%
CCOc1cc(C(=O)Nc2cc(C)ccn2)cc(OCC)c1OCC | 6.2% | -8.1% | -3.1% | -12.5% | -4.9% | 9.2%
CCOCc1nnc(NC(=O)c2cc(C(=O)OC)cc([N+](=O)[O-])c2)s1 | -5.0% | 4.3%[57.1 µM] | 5.0% | 12.0%[57.1 µM] | 26.7µM* | -0.4%
Cc1ccc(/C=C/C(=O)OCC(=O)NCCN2C(=O)CSC2=O)o1 | -12.9% | -8.2% | 31.6µM* | -8.4%[57.1 µM] | -24.2% | 5.3%
COc1ccc(-c2cc3ccc(O)c(CN4CCCCC4C)c3oc2=O)cc1OC (stereo not drawn) | 6.7% | 27.9%[57.1 µM] | . | 17.1%[57.1 µM] | . | -5.3%
CCOC(=O)C1=C(c2ccccc2)NC(N)=NC1c1ccc(OCc2ccc(Cl)cc2)c(OC)c1 (stereo not drawn) | -21.5% | -4.7% | 31.6µM* | 6.0% | -0.5% | -6.1%
CCOC(=O)CSc1nnc(-c2ccco2)n1-c1ccccc1 | 14.3% | -4.4% | 35.5µM* | ? | -5.6% | 4.2%
CN1CC(O)(C(O)C(O)C(O)CO)SC1=S (stereo not drawn) | . | . | . | . | 21.2µM* | -4.4%
Cc1cc(/C=C2\C(=O)NN(c3ccccc3)C2=O)c(C)n1-c1ccccc1O | -14.8% | -6.7% | 5.0% | 6.2% | -4.3% | 1.7%
COc1cccc(C2=NN(S(C)(=O)=O)C(c3cn(-c4ccccc4)nc3-c3cccs3)C2)c1 (stereo not drawn) | -1.5% | 4.5% | . | 15.3% | . | 0.7%
COC(=O)[C@]12CCCCC=C1N(Cc1cccc3ccccc13)C(=O)[C@H](CC(=O)NCC13CC4CC(CC(C4)C1)C3)C2 | . | . | . | . | -6.8% | .
Cc1ccccc1-n1c(=O)cc(N2CCN(C(=O)c3ccco3)CC2)[nH]c1=O | -28.3% | 10.3%[57.1 µM] | 79.4µM* | ? | -25.6% | 1.6%
Cc1ccc(CNC(=O)C(=O)NCC(c2ccc3c(c2)OCO3)N2CCOCC2)cc1 (stereo not drawn) | -4.9% | -1.8%[57.1 µM] | . | 24.4%[57.1 µM] | . | -12.6%
COc1ccc(Nc2nc(-c3sc(N)nc3C)cs2)cc1 | -23.2% | -9.7% | 17.8µM* | -26.8% | ? | 3.6%
SMILES | VDR inhibitor | TrxR1 substrate | Sfp PPTase inh | TrxR1 inh | PLK1 PBD block | IDH1 R132H inh
CC(C)(C)OC(=O)N1CCC(c2c(C(=O)N3CCN(c4ccccn4)CC3)cnn2-c2ccc(F)cc2F)CC1 | 7.1% | 5.4% | . | 8.9% | . | -4.5%
O=C(OCC1OC(OC(=O)c2cc(O)c(O)c(OC(=O)c3cc(O)c(O)c(O)c3)c2)[C@@H](OC(=O)c2cc(O)c(O)c(OC(=O)c3cc(O)c(O)c(O)c3)c2)C(OC(=O)c2cc(O)c(O)c(OC(=O)c3cc(O)c(O)c(O)c3)c2)C1OC(=O)c1cc(O)c(O)c(OC(=O)c2cc(O)c(O)c(O)c2)c1)c1cc(O)c(O)c(OC(=O)c2cc(O)c(O)c(O)c2)c1 (stereo partly drawn) | 12.6µM* | . | 11.2µM* | . | . | .
Cc1cc(-c2csc(N)n2)c(C)n1Cc1ccco1 | -26.2% | -4.4% | 50.1µM* | 15.8µM* | ? | 2.5%
Cc1cc(C)cc(NC(=O)CSc2nc(-c3ccccc3)c3cc(F)ccc3n2)c1 | 7.3% | 2.9% | . | 29.8% | . | -17.1%
CC(=O)c1sc(NC(C)c2ccccc2)nc1C (stereo not drawn) | 17.4% | 1.2% | -6.5% | 1.1% | -1.5% | 6.3%
O=C1/C(=C/c2ccncc2)CCc2ccccc21 | ? | 0.1% | 10.2% | ? | -3.7% | 11.9%
CCOC(=O)c1c(NC(=O)c2cccs2)sc(C(=O)N(C)C)c1C | ? | 1.0% | ? | -10.9% | 23.8µM* | 8.0%
CCOC(=O)c1ccc(-n2c(CN3CCC(O)CC3)nc3ccc([N+](=O)[O-])cc3c2=O)cc1 | -14.3% | -10.3% | 17.8µM* | 50.1µM* | ? | 3.6%
O=c1[nH]c(=O)c2[nH]c(=S)[nH]c2[nH]1 | ? | 1.7% | . | -34.8% | 8.44µM* | 11.6%
CSc1nc(C)c(C(=O)C[n+]2ccccc2C)cc1C#N | -16.2% | 0.7% | 5.9% | -3.8% | 15µM* | -12.7%
Fc1ccc2[nH]c3c(NCc4ccco4)ncnc3c2c1 | -8.2% | 33.9% | . | 16.0% | . | .
COc1ccc(Oc2nc3c(C)cccn3c(=O)c2/C=C(\C#N)c2nc3ccccc3[nH]2)cc1 | -9.8% | -1.2% | . | 10.3% | . | .
COc1cc(O)c(C(=O)/C=C/c2ccccc2)c(O)c1 | . | . | 6.0% | . | . | .
CN(CCCC[C@H](CNCc1ccc(-c2ccccc2)cc1)N1C[C@H](c2ccccc2)N(CCc2ccc(Cl)c(Cl)c2)C(=O)C1=O)Cc1ccc(-c2ccccc2)cc1 | . | . | 22.4µM* | . | . | .

Source: PubChem (National Center for Advancing Translational Sciences (NCATS))
